Where a name gives a salt, the structure may show the parent alone.
What follows are molecules tested on S. cerevisiae BY4741 (wild-type), vegetative growth in YPD (assay: growth sensitivity score (doubling time z-score vs DMSO controls); higher = slower growth, strongly negative scores also mark growth inhibition (complete suppression), active = hit call of the paper).
In short: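 Saccharomyces cerevisiae strains BY4741 and AD1-9 were seeded in rich medium in microtiter plates at an OD600 of 0.065. Compounds were added at a 1:100 dilution of DMSO stock. Optical density was read every 15 min for 24 hours on a Tecan GENios reader. Average doubling time was the time taken to reach a set generation point divided by generation number, and the growth sensitivity score was (compound mean − DMSO-control mean)/DMSO-control SD, using eight DMSO controls per experiment.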

| SMILES | growth sensitivity score |
| --- | --- |
| CN1CC(=O)N2[C@H](c3ccc4c(c3)OCO4)c3[nH]c4ccccc4c3C[C@@H]2C1=O [Tadalafil] (stock concentration (mM, diluted 1:100): 10) | -1.71 (inactive) |
| CS(=O)(=O)c1ccc(-c2cc(Br)sc2-c2ccc(F)cc2)cc1 (stock concentration (mM, diluted 1:100): 10) | -0.63 (inactive) |
| O=C(O)CCc1nc(-c2ccccc2)c(-c2ccccc2)o1 [Oxaprozin] (stock concentration (mM, diluted 1:100): 10) | 0.61 (inactive) |
| CCN(CC)CC1CCCCN1CC(=O)N1c2ccccc2C(=O)Nc2cccnc21 (stereo not drawn) [Otenzepad] (stock concentration (mM, diluted 1:100): 10) | -2.57 |
| CCOC(=O)c1ccc(OC(=O)CCCCCNC(=N)N)cc1 [Gabexate mesylate] (stock concentration (mM, diluted 1:100): 7.7) | 1.03 (inactive) |
| COC(=O)C1=C(C)NC(C)=C(C(=O)OC)C1c1ccccc1[N+](=O)[O-] [Nifedipine] (stock concentration (mM, diluted 1:100): 10.7) | 4.28 (active) |
| COc1cc(C)c(Cc2cnc(N)nc2N)cc1OC [Ormetoprim] (stock concentration (mM, diluted 1:100): 10) | -1.06 (inactive) |
| Nc1nc2ccc(OC(F)(F)F)cc2s1 [Riluzole] (stock concentration (mM, diluted 1:100): 9.9) | 5.49 (active) |

Source: the supplement of paper PMC3414501
